This is a sample that favours compounds with a hit; in the whole collection about 19% have one here.
HT1080 IDH1KD tx = kills HT-1080 cells with IDH1 knockdown. HT-1080 IDH1 knockdown viability, ATP luminescence, 48 h. Potency, µM (doses to about 46.1 µM), inactives show top-dose activity, negative = toxicity, usual class: cytotoxic. 360,000 tested, 2% active;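 further: potency means the concentration at half of the fitted maximal effect; 0% = DMSO wells and -100% = cell-free medium wells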
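HT-1080-IDH1KD cells (IDH1 knocked down), 750/well in RPMI with 5% FBS, treated with compound 48 h at 37 degrees C. Viability by CellTiter-Glo luminescence, normalised to DMSO and no-cell wells; concentration-response curves classed.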
TDP1 cell CPT = DT40-hTDP1 cell growth loss with CPT | chicken DT40 Tdp1-/-;hTDP1 cells + 20 nM CPT, ATP luminescence, 48 h | Potency, µM (series often up to 46.2 µM), without a hit: at the top dose activity change, negative = growth inhibition, hits mostly inhibitors | 420,000 tested, 12% active | AID 686979; further: potency means the concentration at half of the fitted maximal effect; nearly all actives have a fitted effect of over 55% in size
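Chicken DT40 Tdp1-/- cells stably complemented with human TDP1 were seeded at 400 cells/well in medium containing 20 nM camptothecin, exposed to pin-transferred compounds, and grown at 37 °C for at least 48 hr. Viability was read as ATP luminescence.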
DT40 TDP1 no CPT = qHTS for Inhibitors of human tyrosyl-DNA phosphodiesterase 1 (TDP1): qHTS in cells in absence of CPT; DT40 Tdp1-/- hTDP1 cells, no CPT, ATP luminescence, 48 h; Potency, µM (highest dose often 46.2 µM), for the others: at the highest dose activity change, negative = growth inhibition, hits mostly inhibitors; 420,000 tested, 15% active; AID 686978, 2013; further: potency means the concentration at half of the fitted maximal effect; nearly all actives have a fitted effect of over 55% in size
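A cellular qHTS used chicken DT40 cells lacking endogenous Tdp1 but carrying stably transfected human TDP1. Compounds were applied without camptothecin, and cell growth kinetics were judged by ATP-dependent luminescence after ≥48 hr.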
HT1080-NT tox = kills 2HG-producing HT-1080-NT fibrosarcoma cells | 360,000 tested, 1.6% active | HT-1080-NT fibrosarcoma viability, CellTiter-Glo ATP luminescence, 48 h | Potency, µM (top dose mostly 46.1 µM), for the others: top-dose activity, negative = less viability, hits mostly cytotoxic | AID 686970;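 further: NT is the 2HG producing partner of a matched IDH1 knockdown line; potency means the concentration at half of the fitted maximal effect; 0% = DMSO-treated cells and -100% = media-only wells without cells; nearly all actives have a fitted effect of over 55% in size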
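Viability by CellTiter-Glo luminescence after 48 h compound exposure at 37C of HT-1080-NT cells (750/well, RPMI, 5% FBS). % activity scaled between DMSO wells and medium-only wells, then curve-fitted and categorized by curve class.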
IL1B secr inh = blocks inflammasome-driven IL-1 beta release; AID 743279; activity change, % at 57.5 µM; THP-1 LPS/ATP IL-1B secretion, AlphaLISA, 16 h; stronger effect = lower value; 360,000 tested, 4.7% active; in the data active means activity change below about -50%; inconclusive means mostly about -30% to -49%
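THP-1 cells pretreated 1 hr with compounds (up to 57.5 uM final), then stimulated with LPS (250 ng/mL final) plus ATP (1.25 mM final); secreted IL-1B measured by AlphaLISA after 16 hr, decreased signal indicating inhibition.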
An asterisk follows results filed as active; i = inactive; ? = inconclusive; nt = not tested or not shown; [ ] = another dose, or the depositor's remark. Unless noted, the call rests on the fitted dose curve; in most records, active means well fitted curve in the direction sought with a large enough effect; inconclusive means small, poorly fitted or top-dose-only effect, or another doubt; inactive means no such curve, though single readings can be large; an effect the other way counts as inactive or inconclusive. Unless noted, on the % scale 0 is the no-effect control and ±100 the full control effect.

SMILES	HT1080 IDH1KD tx	TDP1 cell CPT	DT40 TDP1 no CPT	HT1080-NT tox	IL1B secr inh
C[C@H]1CN([C@@H](C)CO)C(=O)CCCn2nncc2CO[C@H]1CN(C)S(=O)(=O)c1cccs1	-14%	-8%	-20%	20%	15
O=C(CC1(O)C(=O)N(CCc2ccccc2)c2ccccc21)c1ccco1 (centres undefined)	18%	5.8µM*	2.9µM*	23%	15
CCOC(=O)[C@@](C)(N)Cc1ccc(O)c(O)c1	nt	?	-25%[21.1 µM]	nt	nt
CC(Sc1nc2ccccc2[nH]1)C(=O)NC1CCCCC1C (centres undefined)	-19%	-18%	-17%	-14%	-4
c1cncc(CSc2ccc(-c3ccc4c(c3)OCO4)nn2)c1	?	?	16µM*	-23%	-51*
O=C(C[n+]1ccccc1)c1ccc(O)c(O)c1	nt	-27%	-14%	nt	nt
NC(=O)CN1C(=O)C(O)(CC(=O)c2ccccc2O)c2ccccc21 (centres undefined)	9%	-11%	-20%	5%	5
O=C(Nc1ncccn1)c1ccc(C(F)(F)F)cc1	1%	-7%	-11%	-1%	9
O=C(Cn1c(-c2cncs2)nc2ccccc21)NCc1ccccc1	4%	7%	-8%	3%	-5
COC(=O)[C@]12CCCCC=C1N(Cc1cccc3ccccc13)C(=O)[C@H](CC(=O)NCc1cccs1)C2	?	?	?	?	-60*
C[C@H]1CCC[C@]2(C)C[C@H]3OC(=O)C(CN4CCCCCC4)[C@H]3C=C12 (some centres undefined)	?	?	?	16µM*	-98*
OC[C@@H]1CN(Cc2ccc(Cl)cc2)C[C@H](n2cnc3c(NC4CCCC4)ncnc32)O1	-4%	21µM*	?	6%	17
COc1ccc(NC(=O)CN(C)C(=O)Cc2n[nH]c(=O)c3ccccc23)cc1	-6%	9.2µM*	-10%	-15%	31
CCOCCCN(C)C1CCN(C(=O)c2oc3ccccc3c2NC(=O)COc2ccc(F)cc2)CC1	11%	?	?	5%	-17
Cc1c(O)ccc(C(=O)CN2CCN(Cc3ccccc3)CC2)c1O	0%	-12%	-9%	-1%	3
O=C(N/N=C/c1ccccc1)C1CCCN1C(=O)c1cc([N+](=O)[O-])cc([N+](=O)[O-])c1 (centres undefined)	-8%	?	-10%	-10%	-13
O=C(/C=C/c1ccc(Cl)cc1Cl)N(Cc1ccc(Cl)cc1)C1CCS(=O)(=O)C1 (centres undefined)	-3%	?	16µM*	0%	0
COc1cc(C(=O)N2CCc3c([nH]c4ccccc34)C2c2ccc(F)cc2)cc(OC)c1OC (centres undefined)	nt	13µM*	15µM*	nt	nt
O=C1CCCC(O)=C1C(C#Cc1ccccc1)C1=C(O)CCCC1=O	?	3.7µM*	5.2µM*	?	-99*
COCc1cc(C)nc(N2CCNCC2)c1C#N	7%	-13%	15%	0%	1
N#CCCn1cc(C(=O)O)c(-c2cccs2)n1	10%	5%	2%	13%	-7
CCSc1cnn(-c2ccccc2)c(=O)c1Cl	?	6%	?	?	-94*
O=C1CCc2cc(S(=O)(=O)NCCC(=O)N3CCN(c4cccc(Cl)c4)CC3)ccc2N1	?	26µM*	10µM*	?	2
COc1ccc(N(CC(=O)Nc2cc(OC)ccc2OC)S(=O)(=O)c2c(C)nn(C)c2C)cc1	-17%	21µM*	?	-24%	?
Cc1cc(N2CCCCC2)nc2ccc(NC(=O)CCC(=O)NCCC(C)C)cc12	0%	-30%	-27%	-1%	1
SMILES	HT1080 IDH1KD tx	TDP1 cell CPT	DT40 TDP1 no CPT	HT1080-NT tox	IL1B secr inh
O=C(COc1ccc(Cl)cc1Cl)NCC1(N2CCOCC2)CCCCC1	-5%	18µM*	21µM*	-10%	-65*
COC(=O)[C@]12CCCCC=C1N(Cc1cccc3ccccc13)C(=O)[C@H](CC(=O)NCc1cccc3ccccc13)C2	-16%	?	?	-14%	-19
COCOc1ccc(-c2ncc(OC)nc2NC(=O)c2ccsc2)cc1	14%	-15%	-30%	4%	13
Cc1ccc(C(NC(N)=O)c2ccccc2)cc1 (centres undefined)	?	-16%	?	?	6
Cc1cccc(N2CCN(CCCNC(=O)Cn3ncc4c([nH]c5ccccc54)c3=O)CC2C)c1 (centres undefined)	nt	?	18µM*	nt	nt
O=c1cc(-c2ccccc2)oc2ccc(O)cc12	12%	?	?	7%	-6
C=CCn1c(SCC(=O)NC2CCCC2)nc2c([nH]c3ccccc32)c1=O	-10%	-21%	-12%	-10%	i
Cc1ccc(C(O)P(=O)(OCc2ccccc2)c2ccc(N(C)C)cc2)cc1 (centres undefined)	-4%	-27%	?	-1%	-1
CC(=O)N1CCN(S(=O)(=O)c2cccc(C(=O)OCc3ccc(C(C)(C)C)cc3)c2)CC1	-20%	7.3µM*	8.2µM*	-25%	15
Cc1ccc(S(=O)(=O)N2CCOC2CNC(=O)C(=O)NCc2ccc(Cl)cc2)cc1 (centres undefined)	-4%	?	21µM*	-5%	0
O=C(NC1CCCC1)C1CCC(CNS(=O)(=O)c2cccs2)CC1 (centres undefined)	5%	-2%	-2%	0%	0
COc1ccc(CN2CCc3c(c(=O)n4ncc(C(=O)N5CCN(c6ccccc6OC)CC5)c4n3C)C2)cc1	nt	16µM*	12µM*	nt	nt
CC(/C=C/c1ccccc1)=N\NC(=O)c1ccc(Br)cc1	-13%	?	?	-17%	-4
CCOC(=O)C1CCN(C(=O)COC(=O)C23CC4CC(CC(C4)C2)C3)CC1	0%	?	?	-4%	0
Cc1cc2cc(C=C(C#N)C#N)c(Cl)nc2cc1C	?	7.3µM*	7.3µM*	-21%	-100*
COc1ccc(CCNC(=O)c2nn(-c3ccc(C)cc3)c(=O)c3c2c2ccccc2n3C)cc1OC	nt	?	2.1µM*	nt	nt
CCCn1c(N)c(N(CCOC)C(=O)c2cc3c(s2)CCCCC3)c(=O)[nH]c1=O	6%	9%	-3%	8%	9

Source: PubChem BioAssay (National Center for Advancing Translational Sciences (NCATS))
